Assay outcomes (PubChem BioAssay)
Rows were chosen to be rich in hits. Some 2.8% of all compounds tested hit in one or more screens of this group.
esBAF inh – Bmi1 luciferase reporter increase in mESCs, primary screen, esBAF inhibitor project, mouse ES cells, Bmi1 luciferase knock-in, single point; reporter increase, % at 12.5 µM; AID 602393, 2012; 350,000 compounds, 2% hits; 24 h; 100% = twice the neutral-well signal; in the data active means activation above about 40%; inconclusive means no clear call, values can overlap the other calls;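 further: a rise in the Bmi1 reporter signal indicates esBAF inhibition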
MITF TRPM1 HTS – activators of MITF-driven TRPM1 promoter reporter, primary screen, cell-based, SK-MEL-5, luciferase, single point | SK-MEL-5 TRPM1-promoter luciferase, 24 h; % of positive control, neutral wells = 0 | activation, % at 12.5 µM | 300,000 compounds, 0.75% hits | AID 588334, 2011;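 active means mean activation of at least 80% with every replicate also reaching 80%; inconclusive means mean reaches 80% but some replicate falls short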
Wnt bcat act – Wnt/beta-catenin pathway activators, primary screen, cell-based, plate reader, single point | activation, % at 9.35 µM | Wnt/beta-catenin reporter cell assay, activator | 300,000 compounds, 1.2% hits | AID 743398, 2014; in the data active means activation above about 30%, passing the limit was not always enough; inconclusive means no clear call, values can overlap the other calls
GAA850 FXN act – FXN promoter activators, primary screen, cell-based, luciferase luminescence, HEK293 lucGAA850 | HEK293 lucGAA850 FXN promoter luciferase reporter, 24 h; percent of 10 µM SAHA response | activation, % at 6 µM | 360,000 compounds, 0.56% hits | AID 540364, 2011;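 active means activation above the average of all compounds screened plus 3 SD, cutoff fixed separately per campaign, cut at about 7.5% in these data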
Hits are given with their value; – = inactive; ? = inconclusive; · = no result shown; ! = repeats disagree.

SMILES	esBAF inh	MITF TRPM1 HTS	Wnt bcat act	GAA850 FXN act
Cc1ccn2cc(-c3cccc(NC(=O)c4ccccc4)c3)nc2c1	·	105.0	–	–
Cc1cc(C)n2c(Nc3ccc4c(c3)OCCO4)c(-c3cc4ccccc4o3)nc2n1	·	·	–	·
C[C@H](CO)N1C[C@H](C)[C@H](CN(C)Cc2ccc(Cl)c(Cl)c2)Oc2ccc(NS(C)(=O)=O)cc2C1=O	–	·	·	·
Cc1ccc(S(=O)(=O)Nc2ccc3c(c2)C(=O)N([C@H](C)CO)C[C@@H](C)[C@H](CN(C)CC2CCCCC2)OCCCC[C@@H](C)O3)cc1	–	·	·	·
O=C(c1ccc(Cl)cc1)c1coc2ccc(O)cc12	–	87	·	–
COc1cc(OC)cc(C(=O)Nc2ccc3nc4n(c(=O)c3c2)CCCCC4)c1	52.8	–	–	–
Cc1cc(OCCN2CCOCC2)ccc1Cl	43	–	–	–
c1ccc(CNc2ncnc3c2oc2ccccc23)nc1	65.3	–	56.4	–
C[C@H](CO)N1C[C@H](C)[C@H](CN(C)S(C)(=O)=O)Oc2ccc(NC(=O)Nc3cccc4ccccc34)cc2CC1=O	–	·	·	·
O=C(C=Cc1cccc(O)c1)c1ccccc1O	?	–	–	–
CCNC(=O)C[C@H]1C=C[C@@H](NC(=O)C2CCC2)[C@H](CO)O1	–	·	·	·
CN1CCN(c2ccc(NC(=O)c3ccc(-c4ccccc4F)o3)cc2)CC1	–	–	49.1	–
C[C@@H]1CN([C@H](C)CO)S(=O)(=O)c2ccc(C#Cc3cccc(F)c3)cc2O[C@@H]1CN(C)C(=O)NC1CCCCC1	–	·	·	·
O=C(Nc1ccccc1)c1nnn(Cc2ccccc2)c1NC(=O)C(F)(F)F	55.6	·	–	–
O=C(C[C@@H]1CC[C@@H](NC(=O)c2ccncc2)[C@@H](CO)O1)NCC1CC1	–	·	·	·
CCSc1ncnc2c1oc1ccccc12	–	–	–	–
CC=Cc1ccc2n(c1=O)C[C@@H]1[C@@H](CO)[C@H](C(=O)NCC)[C@H]2N1Cc1ccccc1 (mixture of isomers)	–	·	·	·
COc1cccc(S(=O)(=O)N[C@H]2CC[C@@H](CCNC(=O)Nc3cc(F)ccc3F)O[C@H]2CO)c1	–	·	·	·
C[C@@H]1CN([C@H](C)CO)C(=O)c2cc(NC(=O)Nc3cccc4ccccc34)ccc2O[C@@H](C)CCCCO[C@H]1CN(C)Cc1ccncc1	–	·	·	·
Cn1c(O)c(/C=N/NC(=O)c2cc3ccccc3cc2O)c2ccccc21	46.9	·	–	–
C[C@@H]1CN([C@@H](C)CO)S(=O)(=O)c2ccc(C#Cc3ccccn3)cc2O[C@@H]1CN(C)CC1CC1	–	·	·	·
COc1cc(C)ccc1OCc1cc(C(=O)N(Cc2c(C)nn(C)c2C)C2CC2)no1	61	–	–	–
C[C@H]1CN([C@@H](C)CO)C(=O)c2cc(NC(=O)CCN3CCOCC3)ccc2O[C@H]1CN(C)Cc1ccc(Oc2ccccc2)cc1	–	·	·	·
c1ccc(C2Nc3ccccc3-c3nc4ccccc4n32)cc1 (stereo unspecified)	45	·	37	–
O=C(Nc1nccs1)c1ccc(-c2ccccc2Cl)o1	·	–	?	–
SMILES	esBAF inh	MITF TRPM1 HTS	Wnt bcat act	GAA850 FXN act
COc1cc(Cl)cc(/C=C/c2ccc3cccc(O)c3n2)c1OC	–	–	–	–
CC(=O)NCCNC(=O)c1ccc(CSc2ccc(Cl)cc2)cc1	54	–	–	–
COc1cccc(/C=C2\N=C3CCCCCN3C2=O)c1	–	–	35.7	–
COc1ccc(NC(=O)Nc2ccc(F)c(F)c2)c(OC)c1	·	–	–	–
Cc1ccc(C(=O)CC(=O)c2cccc(F)c2)c(O)c1	46	·	·	–
C[C@@H]1CN([C@@H](C)CO)C(=O)c2cc(C#CCN(C)C)cnc2O[C@@H]1CN(C)C(=O)Cc1ccccc1	–	·	·	·
CS(=O)(=O)c1cccc(C(=O)Nc2ccc(-c3nc4ccccc4[nH]3)cc2)c1	–	–	–	–
CCN(CC)c1ccc(/C=C2\SC(=O)N(C(C)C)C2=O)o1	–	·	·	14
COc1ccccc1CNC(=O)C[C@@H]1CC[C@@H]2[C@H](COC[C@H](O)CN2Cc2cccc(-c3ccncc3)c2)O1	–	·	·	·
CCOc1cc(/C=C2\N=C3CCCCCN3C2=O)ccc1O	·	–	–	–
C[C@H]1CN([C@@H](C)CO)C(=O)c2cc(NC(=O)Cn3cnnn3)ccc2O[C@@H]1CN(C)S(=O)(=O)c1ccc(F)cc1	–	·	·	·
COc1ccc(S(=O)(=O)Nc2cccc3c2O[C@@H](CN(C)Cc2ccc(Cl)c(Cl)c2)[C@H](C)CN([C@H](C)CO)C3=O)cc1	–	·	·	·
C[C@H]1CN([C@@H](C)CO)C(=O)c2cc(C#CCN(C)C)cnc2O[C@H]1CN(C)Cc1ccc(F)cc1	–	·	·	·
CC(=O)c1ccc(OCc2ccccc2)c(C)c1O	69	–	31	–
CN(C)c1ccc(/C=N/NC(=O)c2ccn(C)n2)cc1	·	–	34	–
Fc1cccc(/C=N/Nc2ccccn2)c1	·	97.5	–	–
Cc1sc2nc(-c3cccnc3)nc(Cl)c2c1-c1ccccc1	57.6	–	–	–
CC(C)C#Cc1cnc2c(c1)C(=O)N([C@H](C)CO)C[C@@H](C)[C@H](CN(C)Cc1ccc3c(c1)OCO3)O2	–	·	·	·
COc1ccc(CNC(=O)c2ccc(Br)cc2)cc1	·	·	–	·
C[C@H]1CN([C@@H](C)CO)C(=O)c2cc(NC(=O)CCC(F)(F)F)ccc2O[C@H]1CN(C)C	–	·	·	·
Cc1cc(C)c(C#N)c(SCC(=O)Nc2cc(C)on2)n1	82.1	?	–	–
CN1C(=O)S/C(=C/c2ccc(OCc3cccc(C(=O)O)c3)cc2)C1=O	–	–	45	–
C[C@@H]1CN([C@@H](C)CO)C(=O)Cc2cc(NC(=O)NC3CCCCC3)ccc2O[C@H]1CN(C)Cc1ccc(C(F)(F)F)cc1	–	·	·	·
COc1ccc2oc(C(=O)C3CC3)c(N)c2c1	67	–	–	–
C[C@@H]1CN([C@H](C)CO)C(=O)Cc2cc(NC(=O)Nc3ccc(C(F)(F)F)cc3)ccc2O[C@@H]1CN(C)Cc1ccc(C(F)(F)F)cc1	–	·	·	·
SMILES	esBAF inh	MITF TRPM1 HTS	Wnt bcat act	GAA850 FXN act
O=C(CCCOc1ccc(Cl)cc1Cl)Nc1ccccc1C(=O)O	79	–	?	–
Cc1cc(C)n(-c2nc(NC(C)C)nc(NC(C)C)n2)n1	–	·	·	9.6
O=C(Nc1cccc(NC(=O)c2ccc(-c3ccc(Br)cc3)o2)c1)c1ccccc1	·	–	·	–
Cc1ccc(C(=O)Nc2ccc3c(c2)nc2n3CCSC2)cc1	–	·	32.7	–
CCCOc1ccc(-c2csc3nc[nH]c(=O)c23)cc1	?	–	37.9	–
CCCN(CCC)c1ncnc2c1cnn2-c1ccc(OC)cc1	–	128.3	·	–
C[C@H](CO)N1C[C@H](C)[C@H](CN(C)C(=O)Nc2ccccc2)Oc2ncc(C#CCN(C)C)cc2C1=O	–	·	·	·
CCc1cc(Cn2nc(-c3ccccc3C)cc2C(=O)O)on1	–	–	–	–
CCOC(=O)C1=C(CP(=O)(c2ccccc2)c2ccccc2)NC(=O)NC1c1ccc(OC)cc1 (stereo unspecified)	·	–	84	–
Cc1ccc2cc3cc(C(=O)N4CCCCC4C)oc3nc2c1 (stereo unspecified)	50.1	–	·	–
O=C(NCC(c1ccc(F)cc1)N1CCOCC1)c1c(F)cccc1F (stereo unspecified)	–	–	39	–
